Measurements from PubChem BioAssay.
Several values for one entry are separate records, joined by “and”; a condition that tells them apart may be missing. Equal values may be shown once.

Legend:
[1] = tested on: Botulinum neurotoxin type F light chain protease (Clostridium botulinum); experiment: Botulinum neurotoxin type F light chain protease inhibition, multiplex microsphere flow cytometry, validation set (AID 588459); conditions: multiplex microsphere protease substrate cleavage assay, at 10 µM, active compounds read high
[2] = biological target: Botulinum neurotoxin type A (Clostridium botulinum) (UniProt P0DPI0); experiment: BoNT/A light chain protease inhibitors, biochemical, multiplex microsphere flow cytometry, validation set (AID 588460); conditions: at 10 µM, active compounds read high
Botulinum neurotoxin type A (Clostridium botulinum), sequence (P0DPI0 whole entry, looked up): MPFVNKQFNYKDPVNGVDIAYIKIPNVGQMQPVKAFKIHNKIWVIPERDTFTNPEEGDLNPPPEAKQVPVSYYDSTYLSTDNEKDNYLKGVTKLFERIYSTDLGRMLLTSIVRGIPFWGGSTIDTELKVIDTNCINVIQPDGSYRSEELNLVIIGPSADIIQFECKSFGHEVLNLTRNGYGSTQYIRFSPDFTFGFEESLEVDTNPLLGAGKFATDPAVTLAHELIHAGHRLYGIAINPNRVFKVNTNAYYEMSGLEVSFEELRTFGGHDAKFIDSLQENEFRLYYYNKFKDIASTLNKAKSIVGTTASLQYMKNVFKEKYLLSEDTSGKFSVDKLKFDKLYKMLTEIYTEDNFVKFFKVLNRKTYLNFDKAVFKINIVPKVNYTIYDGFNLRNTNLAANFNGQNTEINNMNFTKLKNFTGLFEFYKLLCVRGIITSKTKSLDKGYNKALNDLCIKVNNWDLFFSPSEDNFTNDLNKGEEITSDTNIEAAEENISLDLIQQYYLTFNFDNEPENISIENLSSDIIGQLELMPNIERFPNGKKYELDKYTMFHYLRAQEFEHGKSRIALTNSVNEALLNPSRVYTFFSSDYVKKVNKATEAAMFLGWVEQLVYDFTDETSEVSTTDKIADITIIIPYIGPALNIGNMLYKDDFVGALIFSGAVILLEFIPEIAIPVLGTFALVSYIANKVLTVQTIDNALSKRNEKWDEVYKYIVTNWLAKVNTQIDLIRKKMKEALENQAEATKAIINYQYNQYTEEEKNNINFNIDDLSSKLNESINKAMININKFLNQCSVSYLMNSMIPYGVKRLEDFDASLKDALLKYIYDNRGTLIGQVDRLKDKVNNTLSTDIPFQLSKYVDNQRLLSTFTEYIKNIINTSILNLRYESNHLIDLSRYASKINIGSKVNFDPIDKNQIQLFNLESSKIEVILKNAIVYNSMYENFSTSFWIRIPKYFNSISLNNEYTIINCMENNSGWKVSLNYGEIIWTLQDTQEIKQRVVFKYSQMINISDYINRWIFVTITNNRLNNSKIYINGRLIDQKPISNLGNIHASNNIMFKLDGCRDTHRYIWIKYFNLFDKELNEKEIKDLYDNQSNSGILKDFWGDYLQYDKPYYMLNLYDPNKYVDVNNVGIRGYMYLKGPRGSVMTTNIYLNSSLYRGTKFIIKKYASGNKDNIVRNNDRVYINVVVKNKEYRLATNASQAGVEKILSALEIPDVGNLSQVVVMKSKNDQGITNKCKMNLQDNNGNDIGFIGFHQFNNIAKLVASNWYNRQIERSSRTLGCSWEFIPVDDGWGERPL

[3] = biological target: Lethal factor (Bacillus anthracis) (UniProt P15917); experiment: Lethal factor protease inhibitors, Bacillus anthracis, multiplex microsphere cleavage assay, validation set (AID 588461); conditions: flow cytometry, at 10 µM, active compounds read high
Lethal factor (Bacillus anthracis), sequence (P15917 whole entry, looked up): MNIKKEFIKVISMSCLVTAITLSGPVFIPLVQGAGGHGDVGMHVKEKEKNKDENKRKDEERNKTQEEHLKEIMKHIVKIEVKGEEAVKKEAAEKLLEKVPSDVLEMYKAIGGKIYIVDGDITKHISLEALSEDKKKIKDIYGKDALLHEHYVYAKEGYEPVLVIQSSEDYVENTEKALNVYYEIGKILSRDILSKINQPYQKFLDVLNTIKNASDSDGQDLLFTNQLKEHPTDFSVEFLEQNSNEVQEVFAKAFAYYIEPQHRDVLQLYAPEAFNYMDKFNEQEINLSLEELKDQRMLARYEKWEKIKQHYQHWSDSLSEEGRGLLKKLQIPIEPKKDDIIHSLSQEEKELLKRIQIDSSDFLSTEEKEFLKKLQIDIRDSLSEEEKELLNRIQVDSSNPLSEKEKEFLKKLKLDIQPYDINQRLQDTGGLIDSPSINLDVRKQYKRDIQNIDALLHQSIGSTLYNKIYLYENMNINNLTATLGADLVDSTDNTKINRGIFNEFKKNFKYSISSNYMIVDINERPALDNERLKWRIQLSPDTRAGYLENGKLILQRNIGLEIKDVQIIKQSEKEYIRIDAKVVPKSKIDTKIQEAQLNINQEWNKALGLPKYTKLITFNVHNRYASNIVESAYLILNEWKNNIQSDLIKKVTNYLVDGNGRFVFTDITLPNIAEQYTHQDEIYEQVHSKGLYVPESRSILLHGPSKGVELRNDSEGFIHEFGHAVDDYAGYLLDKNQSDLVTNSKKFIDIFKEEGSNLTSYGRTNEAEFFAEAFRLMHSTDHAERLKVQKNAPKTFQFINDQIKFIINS

Measured: inhibition

c1ccc(Nc2cccc3c(Nc4ccccc4)cccc23)cc1
inactive: [1] -3.6% | [2] -3% | [3] -25.4%

CCOc1ccc2ccccc2c1C(=O)N[C@@H]1C(=O)N2[C@@H]1SC(C)(C)[C@@H]2C(=O)O
inactive: [1] 5.4% | [2] 1.2% | [3] 0.3%

CC(C(=O)O)c1ccc(N2Cc3ccccc3C2=O)cc1 (stereo not given)
inactive: [1] 1.4% | [2] -1.6% | [3] -4.3%

CCOC(=O)C1=C[C@]2(CC)CCCN3CCc4c(n1c1ccccc41)[C@@H]32
inactive: [1] 1.3% | [2] -0.9% | [3] -7.9%

Cc1ccc2c(c1)c1c3n2CCCNC3CCC1 (stereo not given)
inactive: [1] 9.2% | [2] 1.9% | [3] 0.5%

O=C(NCc1ccc(N2CCCC2=O)cc1)c1ccc(F)cc1
inactive: [1] 5.2% | [2] -0.6% | [3] -3.8%

Cc1ccc(C(CC(=O)NCc2ccco2)c2ccc(OC(C)C)cc2)cc1 (stereo not given)
inactive: [1] 0.4% | [2] -1.6% | [3] -4%

CNS(=O)(=O)c1ccc(C)cc1
inactive: [1] -3.1% | [2] -0.5% | [3] -3.3%

Cc1cn([C@H]2C[C@H](N=[N+]=[N-])[C@@H](CO)O2)c(=O)[nH]c1=O
inactive: [1] 2.4% | [2] 0.2% | [3] -2.8%

CC[N+]1(CC)CC2=Cc3ccccc3CC2C1 (stereo not given)
inactive: [1] -1.1% | [2] 0% | [3] 3%

Cn1c2ccccc2c2cc(/C=C(\NC(=O)c3ccccc3)C(=O)O)ccc21
inactive: [1] -0.2% | [2] 0.3% | [3] 4.6%

CCN(CC)CCNC(=O)c1cc(Cl)c(N)cc1OC
inactive: [1] -1.3% | [2] -0.2% | [3] 0%

NC(=O)C1CCCNC1 (stereo not given)
inactive: [1] 1.6% | [2] -0.4% | [3] 5.4%

O=[N+]([O-])c1ccc(O)c2ncccc12
inactive: [1] -1.5% | [2] -3.7% | [3] -2.8%

CCN(CC)CCOC(=O)C(c1ccccc1)c1ccccc1
inactive: [1] 1.8% | [2] -1.6% | [3] -3.7%

CC(=O)N(CCC(Cc1ccccc1)c1ccco1)Cc1ccco1 (stereo not given)
inactive: [1] 1.4% | [2] 1.7% | [3] 0.3%

CC(C)C(=O)Nc1ccc2c3c(cccc13)CC2
inactive: [1] 1% | [2] 0.5% | [3] -3%

CCOC(=O)C1=C(N)Oc2c(c(=O)[nH]c3ccccc23)C1c1ccccc1 (stereo not given)
inactive: [1] 0.4% | [2] 1.1% | [3] -1.6%

O=c1nc2cccc3c2=c(/c1=C(\O)c1ccccc1)c1ccccc1c3=O
inactive: [1] 3.2% | [2] 0.6% | [3] -0.8%

O=c1c2ccccc2nc2n1CCCN2
inactive: [1] -4.6% | [2] -2.9% | [3] -7.9%

CC(C)[N+]1(C)[C@@H]2CC[C@H]1CC(OC(=O)C(CO)c1ccccc1)C2 (stereo not given in full)
inactive: [1] -2.9% | [2] 1% | [3] -3%

NCCCC(N)(C(=O)O)C(F)F (stereo not given)
inactive: [1] -3% | [2] 0.5% | [3] -2.1%

Cc1ccccc1NC(=O)C1c2ccccc2Oc2ccccc21
inactive: [1] 0.4% | [2] -0.3% | [3] 6.3%

NC(=O)c1cccnc1
inactive: [1] 1.8% | [2] -0.2% | [3] 3%

Cc1c(O)c(=O)ccn1C
inactive: [1] 3.3% | [2] -1% | [3] 0.9%

CC[C@H]1CN2CCc3cc(OC)c(OC)cc3[C@@H]2C[C@@H]1C[C@H]1NCCc2cc(OC)c(OC)cc21
inactive: [1] 3.7% | [2] 0.9% | [3] 0.6%

CCOC(=O)C1(CCCc2ccccc2)CCN(C2CCN(C(C)=O)CC2)CC1
inactive: [1] 0.1% | [2] 1.4% | [3] -6.4%

CN(C)C(=O)Oc1cccc([N+](C)(C)C)c1
inactive: [1] 0.7% and -1.3% | [2] 0.2% and -0.7% | [3] 1.5% and 2.9%

CC(=O)N1CCN(c2ccc(NC(=O)/C=C/c3ccccc3)cc2)CC1
inactive: [1] 4.3% | [2] -0.3% | [3] -2.2%

O=C(CC1(O)C(=O)Nc2ccccc21)c1ccccc1O (stereo not given)
inactive: [1] 0.6% | [2] -0.8% | [3] -1.4%

COc1ccc(/C=C\C(=O)c2c(O)ccc3c(C)cc(=O)oc23)cc1OC
inactive: [1] 1.5% | [2] 0.2% | [3] -2.9%

Cc1ccc2[nH]c3c(=O)n(CCc4cnc[nH]4)cnc3c2c1
inactive: [1] -6.6% | [2] -0.7% | [3] -10.5%

Cc1ccc(OCCSc2ncccn2)c(C)c1
inactive: [1] 3.4% | [2] 0.6% | [3] 1.7%

COc1ccc(O)c(N)c1
inactive: [1] -8.6% | [2] -3.6% | [3] -19.6%

O=C(O)c1cc(-c2ccccc2)nc2ccccc12
inactive: [1] -1.1% | [2] -0.1% | [3] -9.8%

O=c1ccn([C@@H]2O[C@H](CO)[C@@H](O)[C@H]2O)c(=O)[nH]1
inactive: [1] 0.8% | [2] -0.2% | [3] 1.9%

Cc1nc(N[C@@H](Cc2c[nH]c3ccccc23)C(=O)O)c2oc3ccccc3c2n1
inactive: [1] 1.3% | [2] -0.2% | [3] -6.5%

O=c1c(-c2ccc3c(c2)OCCO3)coc2cc(OC3OC(CO)C(O)C(O)C3O)ccc12 (stereo not given)
inactive: [1] 0.2% | [2] 0.1% | [3] 6.4%

COc1ccc2cc([C@H](C)C(=O)O)ccc2c1
inactive: [1] 0.3% | [2] -0.1% | [3] -2.6%

COC(=O)c1ccc(OCCCCN2CC(C)OC(C)C2)cc1 (stereo not given)
inactive: [1] -4.5% | [2] 0.2% | [3] 4%

CC(=O)CC(c1ccc([N+](=O)[O-])cc1)c1c(O)c2ccccc2oc1=O (stereo not given)
inactive: [1] 0.7% | [2] 0.2% | [3] -1.2%

O=Cc1ccc(O)c(O)c1
inactive: [1] -2% | [2] -1.1% | [3] -1%

Cc1ccc2c(c1C)NC(C(=O)O)C1CC=CC21 (stereo not given)
inactive: [1] -5.3% | [2] -1.9% | [3] -13.2%

CN1CCC(=C2c3ccccc3CC(=O)c3sccc32)CC1
inactive: [1] 8% | [2] 0.8% | [3] -4%

COc1cccc(OCc2cc(C3Nc4ccccc4C(=O)N3Cc3ccco3)ccc2OC)c1 (stereo not given)
inactive: [1] -1% | [2] 0.9% | [3] -2.1%

Cn1c2ccc(CC(=O)O)cc2c2cc(CC(=O)O)ccc21
inactive: [1] 2.2% | [2] -0.6% | [3] 7.2%

O=C(O)CCCN1C(=O)NC2NC(=O)NC21 (stereo not given)
inactive: [1] 0.1% | [2] -0.8% | [3] 0.4%

COc1ccccc1C(CCN(Cc1ccccc1)C(C)=O)c1ccco1 (stereo not given)
inactive: [1] -6.5% | [2] -1.3% | [3] -0.5%

COc1ccc(CCn2c(C)nc3c(c(=O)c4ccccc4n3C)c2=O)cc1
inactive: [1] 3.4% | [2] 0.2% | [3] 5.5%

COc1ccc(C(C)N2CC34C=CC(O3)C(C(=O)OCC(C)C)C4C2=O)cc1 (stereo not given)
inactive: [1] -1.9% | [2] -1.2% | [3] 0.2%

CCNC1=C(Cl)C(=O)c2ccccc2C1=O
inactive: [1] 1.2% | [2] -0.3% | [3] -6%

Cc1nc(N)sc1C(=O)N/N=C/c1ccco1
inactive: [1] -4.3% | [2] 0.1% | [3] 0.8%

CC(C)N(Cc1nccn1C)C(=O)CC1C(=O)NCCN1Cc1ccccc1C(F)(F)F (stereo not given)
inactive: [1] -1.2% | [2] -0.8% | [3] 0.4%

CC(C)[C@H](NC(=O)[C@@H]1CSCN1C(=O)OC(C)(C)C)C(=O)NCC1CCC(C(=O)O)CC1 (stereo not given in full)
inactive: [1] -1.3% | [2] -1.5% | [3] -2.2%

COc1cc(Cl)cc2c1Sc1ccccc1/C2=C/CCN(C)C
inactive: [1] -4.5% | [2] -1.1% | [3] -16.6%

COc1ccc2cc(C(=O)Nc3ccc(S(N)(=O)=O)cc3)sc(=O)c2c1OC
inactive: [1] 4.2% | [2] 0.6% | [3] 1.5%

CC(C)c1ccccc1OCCNC(=S)NC(=O)c1cccnc1
inactive: [1] 4.3% | [2] 1.6% | [3] 2.6%

CCOC(=O)C(NC(=O)CCC(=O)Nc1ccc(S(N)(=O)=O)cc1)C(O)c1ccccc1 (stereo not given)
inactive: [1] -0.5% | [2] -1% | [3] 5.9%

Cc1ncc([N+](=O)[O-])n1CCO
inactive: [1] 3% | [2] -0.4% | [3] -4.2%

CCOc1ccc(C(=O)NC(C)C2COc3ccccc3O2)cc1 (stereo not given)
inactive: [1] -6.8% | [2] -0.6% | [3] -4.7%

CC1(C)NC(C(=O)O)Cc2c1[nH]c1ccccc21 (stereo not given)
inactive: [1] -1.6% | [2] 1% | [3] -2.8%

Nc1ccc2nc(Cc3ccccc3)[nH]c2c1
inactive: [1] -12.8% | [2] -5.2% | [3] -74.5%

COc1cc2c(cc1OC)C(c1ccccc1)=NCC2
inactive: [1] 0.6% | [2] 0.8% | [3] 7%

CC[n+]1ccc2cc(OC)c(OC)cc2c1Cc1ccc(OC)c(OC)c1
inactive: [1] -0.2% | [2] 0.7% | [3] -0.5%

Cc1cc(=O)[nH]c(=S)[nH]1
inactive: [1] -3.5% | [2] -3.3% | [3] -7.5%
